Screens deposited in PubChem by Broad Institute.
INS-1E GSIS act – primary screen for activators of insulin secretion dependent on glucose, INS-1E cells, GLuc reporter luminescence | INS-1E GLuc reporter insulin secretion, 2-3 h | activation, % at 16.6 µM | 0.61% of 370,000 active | AID 743287;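 active = lowest replicate activation of at least 40%, so every replicate reaches that level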;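 also: 0% = median of neutral control wells and 100% = median of IBMX positive control wells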
RAD52 anneal inh – blocks human RAD52 DNA annealing; P43351; recombinant RAD52 DNA annealing, FRET fluorescence; inhibition, % at 18.7 µM; 0.46% of 360,000 active; AID 651710;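 active = every replicate showing at least 50% inhibition; inconclusive = mean inhibition at least 50% but not in every replicate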
DENV2 CPE rescue – protects cells from dengue virus 2 cytopathic effect; DENV2-infected cells, cytopathic effect rescue, plate reader; CPE inhibition, % at 9.99 µM; 1.7% of 350,000 active; AID 651640; in the data active = CPE inhibition above about 20%, passing the limit was not always enough; inconclusive = no clear call, values can overlap the other calls; tested in BHK-21 cells;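 also: 0% = median of neutral control wells and 100% = median of positive control wells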
RAD54 inh – inhibitors of human RAD54 branch migration; Q92698; RAD54 Holliday junction branch migration, FAM/BHQ fluorescence; inhibition, % at 10.4 µM; 0.14% of 360,000 active;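 active = mean normalized replicate activity at least 40 and at least half of replicates scoring 40 or more; inconclusive = only one of the two criteria met; inactive = mean below 40 and under half of replicates reaching 40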;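 also: 0% = median of neutral control wells and 100% = median of positive control wells; inhibitors cause a drop in the FAM fluorescence signal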
dFosB act – mouse delta FosB homodimer activation; AID 493131; purified delta FosB, TAMRA-CDK5 oligo fluorescence polarization; percent of positive-control signal above neutral wells; 0.99% of 340,000 active; activation, % at 25 µM;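 active = mean activation above about 17%, with every replicate also reaching it, limit read from the data, passing the limit was not always enough; inconclusive = only one of the two conditions met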
AF4-AF9 inh – blocks AF4 peptide binding to human AF9. 0.47% of 350,000 active. AlphaScreen, biotin-AF4 peptide binding to FLAG-AF9. AID 651704. inhibition, % at 10 µM. P42568;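 active = every replicate reaching a set inhibition limit, whatever the replicate mean, cut at about 25% in these data; inconclusive = mean inhibition reaches that limit but some replicates miss it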;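 also: 0% = plate neutral control median and 100% = total signal loss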
Target sequence (P42568 whole entry, looked up): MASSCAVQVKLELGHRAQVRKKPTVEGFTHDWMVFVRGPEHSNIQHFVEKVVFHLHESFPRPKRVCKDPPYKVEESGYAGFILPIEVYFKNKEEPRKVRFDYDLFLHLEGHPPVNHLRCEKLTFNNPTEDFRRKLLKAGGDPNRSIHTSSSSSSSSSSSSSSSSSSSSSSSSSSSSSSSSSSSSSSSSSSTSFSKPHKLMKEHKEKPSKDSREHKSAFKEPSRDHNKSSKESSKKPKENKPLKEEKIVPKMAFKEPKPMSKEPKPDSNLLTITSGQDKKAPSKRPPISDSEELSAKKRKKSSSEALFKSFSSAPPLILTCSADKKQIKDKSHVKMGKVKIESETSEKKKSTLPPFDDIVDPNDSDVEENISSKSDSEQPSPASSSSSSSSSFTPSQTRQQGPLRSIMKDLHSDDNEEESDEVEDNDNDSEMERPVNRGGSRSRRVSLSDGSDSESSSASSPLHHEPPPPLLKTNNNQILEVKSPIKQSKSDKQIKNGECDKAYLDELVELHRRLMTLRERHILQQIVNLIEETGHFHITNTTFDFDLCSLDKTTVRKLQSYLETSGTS
* = called active by the depositor; u = inconclusive; x = no result given. Only some compounds are listed: those with a hit (about 3.1% of all), similar ones and a draw of the others.

SMILES | INS-1E GSIS act | RAD52 anneal inh | DENV2 CPE rescue | RAD54 inh | dFosB act | AF4-AF9 inh
O=C(C[C@H]1C=C[C@H](NC(=O)CC2CC2)[C@H](CO)O1)NCc1ccccc1 | 7 | -6 | 18 | x | x | -3
CCN1C(=O)/C(=C2/C=Cc3ccccc3N2C)OC1=S | x | x | x | 3 | 5 | x
CCN1C(=NCCc2c[nH]c3ccccc23)N[C@@H](c2ccccc2)[C@H](C(=O)OC)[C@H]1C | 15 | -3 | 27* | 3 | -1 | 0
N#C[C@H]1[C@@H](c2ccccc2C2=CCCC2)[C@@H](CO)N1C(=O)CN1CCOCC1 | -6 | -2 | 3 | x | x | -2
Cc1nc2ccc(NC(=O)c3cccs3)cc2s1 | 0 | -14 | -4 | -1 | -12 | -15
Cc1cscc1-c1cc2nc(NCCCN(C)C)n(C)c(=O)c2s1 | 6 | 39 | 7 | 31 | x | 4
CCC(=O)N1Cc2cc(C(=O)NCC(F)(F)F)nc(-c3cccc(-c4cncnc4)c3)c2[C@@H]1CCO | 0 | -35 | 1 | x | x | -14
O=C(NCc1ccc(F)cc1)c1cc(-c2ccccn2)nc2ccc(S(=O)(=O)N3CCOCC3)cc12 | x | -33 | 31* | 5 | x | 1
C[C@@H]1CN([C@@H](C)CO)C(=O)c2cc(C#CCN(C)C)cnc2O[C@@H]1CN(C)C(=O)c1cnccn1 | 10 | -14 | x | x | x | x
O=C(O)c1cc(-n2nnnc2SCc2ccccc2F)ccc1Cl | 10 | -11 | 0 | x | -5 | -2
Cc1noc(C)c1S(=O)(=O)Nc1ccc2c(c1)C(=O)N([C@@H](C)CO)C[C@@H](C)[C@H](CN(C)Cc1ccc(C(F)(F)F)cc1)OCCCC[C@@H](C)O2 | -10 | 0 | 1 | -4 | x | 1
CCOC(=O)Cn1c(=NC(=O)c2cccs2)sc2cc(C(=O)OC)ccc21 | 90* | x | x | x | -4 | x
O=C(Nc1ccccc1F)N[C@@H]1CC[C@@H](CCNS(=O)(=O)c2ccc(F)cc2)O[C@H]1CO | 6 | 2 | 1 | 4 | x | -1
CN(C)CC(=O)N1C[C@@H]2[C@H](c3ccccc31)[C@H](CO)N2Cc1cc(F)ccc1F | -7 | -39 | 6 | 5 | x | 2
C[C@@H]1CN([C@H](C)CO)S(=O)(=O)c2ccc(-c3cccnc3)cc2O[C@@H]1CN(C)Cc1cncnc1 | 25 | -1 | 19 | -6 | x | -1
COc1ccc(C#Cc2cnc3c(c2)C(=O)N([C@@H](C)CO)C[C@H](C)[C@H](CN(C)CC2CCCC2)O3)cc1 | x | -10 | 37* | 9 | x | 7
CCOC(=O)c1cnc2c(C)cc(Cl)cc2c1NCCCN1CCOCC1 | 6 | 12 | 16 | 57* | -8 | -10
S=C(SSC(=S)N1CCOCC1)N1CCOCC1 | 3 | -9 | 24* | x | x | 7
Cc1ccc(S(=O)(=O)N(C)C[C@@H]2Oc3ccc(NC(=O)Cn4cnnn4)cc3C(=O)N([C@@H](C)CO)C[C@@H]2C)cc1 | 19 | -2 | 42* | -16 | x | 0
C=C(C(=O)O)C(CCCCCC)C(=O)O (stereo unspecified) | x | -17 | 90* | 8 | -5 | -1
CCCC#Cc1cnc2c(c1)C(=O)N([C@@H](C)CO)C[C@H](C)[C@H](CN(C)C(=O)c1ccccc1)O2 | -5 | 17 | -1 | 2 | x | -1
C[C@H](CO)N1C[C@H](C)[C@H](CN(C)C)Oc2cc(C#CC3(O)CCCC3)ccc2S1(=O)=O | 14 | 10 | 26* | 9 | x | -3
O=C(NC1CCCC1)N1CC(=O)N2[C@H](C1)[C@@H](c1ccc(/C=C/c3ccccc3)cc1)[C@@H]2CO | 13 | 1 | -10 | x | x | 25*
COc1ccc(C(=O)Nc2ccc3c(c2)C(=O)N(C)C[C@H](OC)[C@@H](C)CN(C)[C@H](C)CO3)cc1 | 13 | -3 | -11 | 3 | x | 1
CCCCCCCCN1C(=O)[C@@H](CC(=O)N2CCN(C(=O)c3ccco3)CC2)C[C@@]2(C(=O)OC)C1=C[C@H](C(C)(C)C)O[C@@H]2C | x | -10 | -1 | x | x | 6
SMILES | INS-1E GSIS act | RAD52 anneal inh | DENV2 CPE rescue | RAD54 inh | dFosB act | AF4-AF9 inh
COc1ccc(-c2ccc(C3[C@H]4CNC[C@@H]3N4S(=O)(=O)c3cccc(C)c3)cc2)cc1 (stereo partly specified) | 2 | 43 | u | x | x | -2
CC(=O)c1cn(CC(=O)NCc2ccc3c(c2)OCO3)c2ccccc12 | x | x | x | 2 | 15 | x
O=C(NCC[C@H]1CC[C@H](NC(=O)c2ccccc2F)[C@H](CO)O1)c1ccc2c(c1)OCO2 | -8 | 5 | 0 | 0 | x | -1
COc1cccc(C#Cc2ccc3c(c2)[C@H]2[C@H](CCN2S(=O)(=O)c2cccc(OC)c2)[C@H](CO)N3)c1 | -20 | -28 | 38* | x | x | -1
CSc1ccccc1NC(=O)CN1CCCCC1C (stereo unspecified) | 12 | -10 | 18 | x | 3 | 0
N#C[C@@H]1[C@@H](c2ccccc2-c2cccc(F)c2)[C@H](CO)N1C(=O)NC1CCCC1 | -12 | -4 | 1 | x | x | 3
O=C(c1ccc(F)cc1)N1CC(=O)N2[C@@H](CO)[C@@H](c3ccc(C#CC4CCCC4)cc3)[C@@H]2C1 | -13 | -20 | 44* | x | x | 3
Cc1ccc(Nc2nc(-c3sc(N)nc3C)cs2)cc1 | 15 | -28 | 47* | 1 | -12 | 13
CS(=O)(=O)N1CCN(CCN2C(=O)c3cccc4cccc(c34)C2=O)CC1 | 2 | -2 | -1 | x | 5 | -11
COc1cccc(NC(=O)N(C)C[C@@H]2Oc3cc(/C=C/c4ccccc4)ccc3S(=O)(=O)N([C@@H](C)CO)C[C@H]2C)c1 | 14 | 7 | 2 | 2 | x | -2
C[C@H](CO)N1C[C@H](C)[C@@H](CN(C)Cc2ccc(F)cc2)Oc2ncc(C#CCN(C)C)cc2C1=O | 12 | -3 | 21* | -4 | x | 6
Cn1cccc1/C=C1\SC(=Nc2cccc(O)c2)NC1=O | -22 | -8 | 10 | -7 | -19 | 25*
CCOc1ccc2noc3c2c1C(=O)c1ccccc1-3 | x | x | x | 1 | -21 | x
CCCN(C)C[C@H]1OCCCC[C@@H](C)Oc2ccc(NS(=O)(=O)c3ccc(OC)cc3)cc2C(=O)N([C@H](C)CO)C[C@@H]1C | 0 | 13 | 55* | 2 | x | -4
O=C(C[C@H]1CC[C@@H]2[C@H](COC[C@@H](O)CN2C(=O)c2ccccc2F)O1)NCc1ccc(F)cc1 | -3 | -52 | 38* | 8 | x | -2
